Only some compounds are listed: those with a hit (about 19% of all), similar ones and a draw of the others.
HT1080 IDH1KD tx: HT-1080 IDH1 knockdown cell toxicity (counter line) | HT-1080 IDH1 knockdown viability, ATP luminescence, 48 h | Potency, µM (doses to about 46.1 µM), for the others: top-dose activity, negative = toxicity, hits mostly cytotoxic | 360,000 compounds, 2% hits;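 further: potency means the concentration at half of the fitted maximal effect; 0% = DMSO wells and -100% = cell-free medium wells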
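In this qHTS, HT-1080 cells depleted of IDH1 are exposed for 48 h at 37 °C to compound titrations. Toxicity is scored from CellTiter-Glo luminescence, with DMSO as full viability and medium alone as none.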
IL1B secr inh: blocks inflammasome-driven IL-1 beta release; activity change, % at 57.5 µM; 360,000 compounds, 4.7% hits; AID 743279; THP-1 LPS/ATP IL-1B secretion, AlphaLISA, 16 h; stronger effect = lower value; in the data active means activity change below about -50%; inconclusive means mostly about -30% to -49%
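Secreted IL-1B measured by AlphaLISA bead assay after 16 h compound exposure of THP-1 cells; compounds (final up to 57.5 uM) added 1 h before LPS (250 ng/mL) and ATP (1.25 mM) stimulation; lower signal means less secretion.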
ELG1 DNA repair: ELG1-dependent DNA repair inhibition | HEK293T ELG1-luciferase reporter, luminescence, 16 h; DNA damage induced by 5-fluorouridine | Potency, µM (series often up to 46.1 µM), inactives show at the top dose activity change, negative = inhibition, most hits filed as inhibitors | 330,000 compounds, 2.3% hits | AID 504467; further: potency means the concentration at half of the fitted maximal effect; nearly all actives have a fitted effect of over 55% in size
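Step one: seed 2,000 cells per well. Step two: pin-transfer compound or DMSO alongside 5-fluorouridine. Step three: incubate 16 hr, 37 °C, 5% CO2. Step four: add ONE-Glo, wait 30 min, read luminescence.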
HT1080-NT tox: kills 2HG-producing HT-1080-NT fibrosarcoma cells | Potency, µM (top dose mostly 46.1 µM), inactives show top-dose activity, negative = less viability, most hits filed as cytotoxic | 360,000 compounds, 1.6% hits | HT-1080-NT fibrosarcoma viability, CellTiter-Glo ATP luminescence, 48 h;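 further: NT is the 2HG producing partner of a matched IDH1 knockdown line; potency means the concentration at half of the fitted maximal effect; 0% = DMSO-treated cells and -100% = media-only wells without cells; nearly all actives have a fitted effect of over 55% in size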
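Viability by CellTiter-Glo luminescence after 48 h compound exposure at 37C of HT-1080-NT cells (750/well, RPMI, 5% FBS). % activity scaled between DMSO wells and medium-only wells, then curve-fitted and categorized by curve class.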
DT40 TDP1 CPT: DT40-hTDP1 cell growth loss with CPT. chicken DT40 Tdp1-/-;hTDP1 cells + 20 nM CPT, ATP luminescence, 48 h. Potency, µM (highest dose often 46.2 µM), without a hit: top-dose activity change, negative = growth inhibition, actives largely listed as inhibitors. 420,000 compounds, 12% hits. AID 686979; further: potency means the concentration at half of the fitted maximal effect; nearly all actives have a fitted effect of over 55% in size
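Chicken DT40 Tdp1-/- cells complemented with human TDP1, 400 cells/well, exposed to compounds plus 20 nM camptothecin for at least 48 h at 37 C; viability read as ATP content by CellTiter-Glo luminescence.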
TDP1 cell noCPT: qHTS for Inhibitors of human tyrosyl-DNA phosphodiesterase 1 (TDP1): qHTS in cells in absence of CPT | DT40 Tdp1-/- hTDP1 cells, no CPT, ATP luminescence, 48 h | Potency, µM (doses to about 46.2 µM), without a hit: top-dose activity change, negative = growth inhibition, usual class: inhibitors | 420,000 compounds, 15% hits; further: potency means the concentration at half of the fitted maximal effect; nearly all actives have a fitted effect of over 55% in size
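Compound effects on proliferation are scored in DT40 Tdp1-/-;hTDP1 cells in the absence of CPT. ATP levels (CellTiter-Glo luminescence) are recorded after a ≥48 hr, 37 °C incubation.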
The depositor's hits bear a star; ? = inconclusive; nt = no result given; [ ] = another dose, or the depositor's remark. Unless noted, the call rests on the fitted dose curve; in most records, active means well fitted curve in the direction sought with a large enough effect; inconclusive means small, poorly fitted or top-dose-only effect, or another doubt; inactive means no such curve, though single readings can be large; an effect the other way counts as inactive or inconclusive. Unless noted, on the % scale 0 is the no-effect control and ±100 the full control effect.

SMILES	HT1080 IDH1KD tx	IL1B secr inh	ELG1 DNA repair	HT1080-NT tox	DT40 TDP1 CPT	TDP1 cell noCPT
Cc1ccc(N2C(=O)C(CN3CCCC3)C2c2ccccc2)cc1 (stereo unspecified)	-22.5%	?	11.5%	-19.3%	20.6µM*	23.1µM*
COc1cc(/C=C/C(=O)OCC(=O)Nc2c(C)n(C)n(-c3ccccc3)c2=O)cc(OC)c1OC	-0.2%	-22.4	-4.7%	-1.5%	-2.1%	1.6%
O=C(CSc1ccc(Cl)cc1)Nc1ccc(-c2nc3ccccc3[nH]2)cc1	?	-11.3	?	?	11.6µM*	8.2µM*
CC1=N/C(=C\c2ccc([N+](=O)[O-])cc2)C(=O)N1c1ccc(F)cc1F	-7.8%	6.9	10.6%	?	?	18.4µM*
COc1ccc(-c2cc(-c3cc(C)ccc3O)[nH]n2)cc1	?	?	?	3.66µM*	?	?
CC(=O)N1CCn2c3c(c4cc(C)ccc42)CCCC31 (stereo unspecified)	10.3%	-11.3	3.2%	7.6%	-6.0%	-24.2%
O=C(/C=C/c1ccco1)NC(=S)Nc1cc(-c2nc3ccccc3s2)ccc1Cl	?	16.7	?	?	11.6µM*	23.1µM*
O=C(NC1CCCC1)C1CCN(C(=O)c2ccccc2Cl)CC1	4.5%	8.3	-4.7%	-0.8%	7.9%	-2.4%
COc1ccc(CNc2cc(-c3cccc(NS(C)(=O)=O)c3)ncn2)c(OC)c1	nt	nt	nt	nt	?	-23.4%
CCOC(=O)c1cc(OCC)c2c(ccc3cc(OC)ccc32)n1	-14.7%	0.0	nt	0.7%	?	5.8µM*
CC(C)(C)c1ccc(-c2nc(C#N)c(NCCCn3ccnc3)o2)cc1	23.1µM*	-94.8*	-9.5%	20.6µM*	?	?
CC(=O)N1c2ccc(S(=O)(=O)NCC3CCC(C(=O)NC4CCCCC4)CC3)cc2CC1C (stereo unspecified)	-24.3%	-8.3	-17.6%	?	-18.7%	2.91µM*
C=C1[C@H]2O[C@H]2[C@@H](OC(C)=O)[C@@]2(C)[C@@H](OC(C)=O)C[C@@H](OC(C)=O)[C@@](C)(O)[C@@H]2[C@@H](OC(C)=O)[C@@]2(O)[C@@H](C)C(=O)O[C@H]2[C@H]1Cl	9.6%	3.1	nt	15.6%	-7.0%	-14.8%
CCC(CCC(C)C1CCC2C3CC=C4CC(OC(C)=O)CC[C@@]4(C)C3CC[C@@]12C)C(C)C (stereo partly specified)	nt	nt	nt	nt	-22.1%	-11.5%
O=C(CSc1nnc(NC(=O)C2CCC2)s1)Nc1ccccc1F	-10.6%	23.5	7.6%	-24.1%	-7.4%	-8.5%
O=C(Nc1ccc(/C=C/c2ccc(NC(=O)c3cc(S(=O)(=O)O)c4cccnc4c3O)cc2S(=O)(=O)O)c(S(=O)(=O)O)c1)c1cc(S(=O)(=O)O)c2cccnc2c1O	nt	nt	nt	nt	-22.6%	-21.8%
CCCCC/C=C/C=C1/C(=O)C=C[C@@H]1C/C=C\CCCC(=O)O	nt	nt	nt	nt	0.9%[4.12 µM]	-30.0%[4.12 µM]
O=[N+]([O-])c1ccc(Oc2cccc(C(F)(F)F)c2)nc1	1.4%	-17.6	-2.3%	6.0%	13µM*	?
CC1(C(=O)NCc2ccco2)Cc2c(-c3cccc(C(F)(F)F)c3)ccnc2O1 (stereo unspecified)	?	56.8	nt	?	2.59µM*	2.91µM*
O=C(NN=Cc1ccccc1O)c1cccc([N+](=O)[O-])c1	1.16µM*	160.0	nt	0.291µM*	0.82µM*	0.164µM*
Cc1sc2ncnc(N3CCN(S(=O)(=O)c4ccc(C(C)(C)C)cc4)CC3)c2c1C	-19.2%	-29.4	?	-21.6%	9.2µM*	3.26µM*
CC(=O)N1CCc2c(sc(NC(=O)CS(=O)(=O)c3ccc(F)cc3)c2C#N)C1	-28.8%	58.9	8.6%	-26.5%	?	-106.3%
CC(=O)c1cn(CCOc2cc(C)ccc2C)c2ccccc12	9.2µM*	51.6	10.9%	?	3.66µM*	4.11µM*
CC(C)C(NS(=O)(=O)c1ccc2c(c1)oc(=O)n2C)C(=O)NCc1ccccc1 (stereo unspecified)	nt	nt	nt	nt	-12.6%	2.4%
COc1cc(CNCc2cc3ccc(F)cc3nc2N2CCOCC2)cc(OC)c1OC	nt	nt	nt	nt	-9.7%[9.04 µM]	-22.9%
SMILES	HT1080 IDH1KD tx	IL1B secr inh	ELG1 DNA repair	HT1080-NT tox	DT40 TDP1 CPT	TDP1 cell noCPT
CN1CCN(c2ccc(NC(=O)c3cc4ccccc4o3)cc2)CC1	-1.7%	-6.2	?	-11.8%	-26.0%	?
CCOC(=O)c1ccc(NC(=O)c2nn(C)c3c2COc2ccccc2-3)cc1	nt	nt	nt	nt	?	-4.5%
C=C(C)c1cccc(C(C)(C)NC(=O)NNC(=O)c2ccccc2O)c1	?	-4.4	-20.5%	-23.8%	3.3%	?
CCOc1ccccc1NC(=O)C1CCCCN1S(=O)(=O)c1ccc(F)cc1 (stereo unspecified)	12.4%	32.6	-18.8%	-6.2%	-28.1%	20.6µM*
CCOC(=O)/C(=C/C=C1\Sc2cc(C)c(C)cc2N1CC)C(C)=O	-5.0%	-92.5*	?	-7.8%	4.61µM*	2.31µM*
CCCN(CCC)CC(O)Cn1cc(/C=C/C(=O)c2ccc(OC)cc2)c2ccccc21 (stereo unspecified)	nt	nt	nt	nt	?	5.17µM*
COc1ccc(OC)c(C2SCCN2S(=O)(=O)c2cccc(C(F)(F)F)c2)c1 (stereo unspecified)	-7.0%	?	?	-6.1%	16.4µM*	?
Cc1ccc2oc3c(c(=O)c2c1)C(c1ccccc1F)N(CCCN1CCOCC1)C3=O (stereo unspecified)	nt	nt	nt	nt	?	18.4µM*
O=C(N/N=C/c1ccccc1O)c1cccc(C(F)(F)F)c1	2.59µM*	71.3	?	?	5.17µM*	3.26µM*
O=C1NC(=S)NC1(c1ccccc1)c1ccccc1	21.0%	-5.6	nt	5.9%	-9.3%	-10.7%
Cc1ccc(NC(=O)Cn2c(=O)n(CCCCC(=O)NCCc3ccccc3)c(=O)c3ccccc32)cc1	nt	nt	nt	nt	-19.9%	-16.6%
CCS(=O)(=O)N1CC(=O)N(c2ccc(C)c(C)c2)C(C)(C(=O)NC2CCCCCC2)C1 (stereo unspecified)	nt	nt	nt	nt	?	-29.0%
O=C(O)C1CC[C@@](C(=O)O)(c2ccccc2)c2ccccc21 (stereo partly specified)	nt	nt	nt	nt	11.2%[9.04 µM]	11.0%[9.04 µM]
CCc1cccc(C)c1NC(=O)c1ccc2c(c1)CCN2S(=O)(=O)c1ccc(Cl)cc1	nt	nt	nt	nt	?	9.2µM*

Assay outcomes (PubChem)
